# PubChem BioAssay AID1508600 (Functional Genomics Laboratory (NCATS/FGL), 2020)
# The campaign covered roughly 53,000 sequences. About 3,700 (7%) were called active. The full list was thinned out, with actives kept by preference. A number with no mark means an inactive call.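 The calls were made as follows: active = gene knockdowns whose robust z-score for IL-1 alpha signal is at least 2 or at most -2, so actives lie on both sides; inactive = the rest.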
# Test: Components of the Cytosolic LPS Sensing Pathway: Gene Identification via Genome-wide siRNA Screen;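 also: robust z of the log signal after scaling to non-targeting control siRNA wells of the plate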
# Details: RAW264.7 macrophages, IL-1a HTRF, actives lie on both sides, screened at 100 nM (by protocol), cells primed 5 h with Pam3CSK4 first
# How it was run: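 Knockdown: 100 nM siRNA, 48h, RAW264.7. Stimulation: Pam3CSK4 5 h, then LipidA via TransIT-TKO 24 h. Output: supernatant IL-1a HTRF, negative-control-normalized, log robust z-score; viability by CellTiter-Glo.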
row,Sequence,z-score
1,CCAUGAGUAUCAAGUCAAUTT against Septin9,1.14
2,CCUAAGAUGAUCGUAGGCUTT against Olfr1221,-0.643
3,GGAUGACAUGUCAUCAAAGTT against Vmn1r89,-1.38
4,GGAUACAAGCCUUUUAACCTT against Sri,-0.0625
5,GGUACUGACGCAUCUGAGGTT against Spata5l1,1.53
6,CCCAUCCAAGAUUUGAUUUTT against 2310002L09Rik,1.89
7,GGUGCUAAAGUCAAAAAACTT against Fras1,0.218
8,GGCUCUAGAAGCGAGAAUCTT against Six6,-0.234
9,GGGCAGCAUCGGACUAAAUTT against Agtr1a,2.35 (active)
10,GGCGAUCUUUGGAAUUAGATT against Ing3,0.209
11,GGAAACACUUGAACAAAGATT against Tph2,0.518
12,GGAUAUGACUAGGUGAAUUTT against Ebf3,-1.04
13,GGCAGAUUCUAAAUAUAGCTT against Itga9,-0.52
14,GGAGUUUGGGAACACUUUGTT against Apoc1,0.617
15,GCGAAAGCAGGAUACUCCUTT against Mtmr11,1.01
16,CCAUUGACACCUUAAAUAUTT against Cnot3,0.131
17,GGUGUCCAGUUCAUCCAGGTT against Vxn,1.15
18,GCAGAGGAGUUUUCAAUUUTT against Il17rb,0.997
19,GCUUGAAUAUGAGAACGAATT against Deup1,-0.451
20,CGCCAGAGUGCAUAGUCUUTT against Mindy2,1.94
21,GGUGCUAUUUACCAAACUCTT against Btg2,1.82
22,GGAGGAAUACCAGGAAUACTT against Sncb,0.33

row,Sequence,z-score
1,GGCAGUCUCAGGUUAUCUCTT against Zfp445,0.406
2,CCAUAAUUCAGCUAGACCUTT against Axin1,0.201
3,CCCAGCAGAAUAACUGCCATT against Pantr1,2.55 (active)
4,GCCCUUAUUAAACCAUUUGTT against Usp9x,-0.641
5,GGAGCUCUUUGAGUACAUCTT against Ift46,2.48 (active)
6,GAAGUCGGUGGACAAGAACTT against Cebpa,0.662
7,GGAGAUGUAACCAUAGGCCTT against Dctn6,2.07 (active)
8,GCAAUUUCUGUGUGAAGAATT against Ahcyl1,-0.705
9,CCUAUUCAUCAUAACUCAUTT against Tdo2,0.129
10,GGACUUCUCAUCCUAUUUATT against Iah1,-0.638
11,GGAUGACUGUAAGUUACGGTT against Mast2,-0.229
12,GGCAAAAUCUCAUCAGUCCTT against Iqcc,-0.131
13,CGAAAUUGAUUCUAUCUGCTT against Katnal1,-0.59
14,GGUCAUCGGGUAAUUAAUCTT against Rad52,-0.618
15,GGCACAUAGCCAUACCAGATT against Fbxw17,0.0511
16,GGUUGAUUCUUAAAUUGUGTT against Slc6a5,0.331
17,CGGAGUAAACAAUACAGUCTT against Gnmt,2.26 (active)
18,GGCGGUGAUCCAGGGUUUATT against Klc2,2.62 (active)
19,GGUUCUGUAAAUUCAACUATT against Zfp593,0.706
20,GCAGCAGUGAAAUAGCUUCTT against Eya1,-0.643
21,GGGAACAGUAUCUGAUUCATT against Polg,2.35 (active)
22,GCAUUUCAGCAGAACAAUATT against Phldb1,0.5

row,Sequence,z-score
1,GGCACUCAGCAAGAUUGUATT against Nr2c2ap,-0.28
2,CCAACACUGAGCUCAGAAGTT against Igfbp2,-1.34
3,GCAGAAACGAUUGUACCAUTT against Ar,1.37
4,CCCAGAAUUGAACUAAAAATT against Mrpl32,-0.488
5,UAUGACUCCACUCUUCUCUTT against Olfr1158,-2 (active)
6,GCUACAGUAGUAAGACUAATT against Usp53,2.67 (active)
7,GGCAGGUGAAUGUGGUAGATT against Btbd17,0.165
8,GCAUGUGAUUACCUUUGUATT against Btbd10,0.633
9,GGUUCUGGUAUAAGUUAACTT against Gabrg3,0.292
10,GGAAUAGUAACUCUUUCUCTT against Ehbp1l1,-0.0157
11,GGUGUAUCGGAACAGUGAGTT against Det1,-2.8 (active)
12,GCAAUGGUUUCGGCUACGATT against Hoxb3,2.18 (active)
13,GGAACAUCUUUCUUCUCCATT against Abhd4,-0.869
14,GGAGUUCCUCAUGAAGAUGTT against Tmem241,-1.27
15,CCCAAUUUGGAGCUAUCAGTT against Cwh43,-0.89
16,GGCAAAUGAGAAACAGCAATT against Cxcl16,-2.23 (active)
17,GGCCAUUAAAUUUAUCAACTT against Aldh3a1,1.61
18,GCUCAGCAAUACUUCCUACTT against Itgal,-0.188
19,CCUUCAGACUGUCAACAAUTT against Chrm2,-0.386
20,GGUUCAAGUGCAUUGCUUCTT against Rab34,0.979
21,GGAAGACACUCCUCUGCUCTT against Oca2,1.63
22,UGACUUUUGGACACGAGGCTT against Trim15,-0.159

row,Sequence,z-score
1,GCAUUGGACUCAUAAUUUUTT against Aadat,0.0399
2,CCCUGAAAAUUAUCGAGCGTT against Galnt18,-0.493
3,GGUGGAGAAAAAUGCAACATT against Clnk,-0.429
4,CCACAAUUUUUUCUGCCUCTT against Olfr492,-0.694
5,GGCCUCAAACUGAAUAUUATT against Serpina7,0.472
6,CGCUCACUGGUUUUUAAUUTT against Itpripl2,0.694
7,GGUUUCCAUAUUUGGAUCCTT against Dhx40,0.0331
8,GGAAGAAGCAACCACAUUCTT against Evl,0.898
9,GGAGGUGACUAUCAUUUUUTT against Gng4,-0.498
10,GCGGCCACGGGACGGCGGUTT against Hmx2,-0.455
11,GGAACAACAUUGUUCUAAATT against Fstl5,0.759
12,GGAAAAUUCAGGAAGUUUGTT against Magi3,0.489
13,GCUGUUUUGGUAGAUUUUGTT against Map3k8,0.0466
14,GGCUAUGCACUACUCAUUGTT against Galk1,-0.607
15,GGAGCAGUUACAGGAAAUCTT against Cdr2,-2.11 (active)
16,GGUCCUGAAGAUACAUAUUTT against Taf2,-2.42 (active)
17,CGUGUCUGAAGGACUACAATT against 1700052K11Rik,0.0454
18,GGGAGAUAUCUUCUCAGUATT against Psmb11,1.5
19,GGUGACCAGCAAGUCAUGCTT against Chrdl1,-0.663
20,CCAUCAGGGUUACAAGUACTT against 6030458C11Rik,-2.46 (active)
21,GUCCUUCUCAUCAUGGGACTT against Sec61g,-0.248
22,GGUCAAUUCCAUGAUUACGTT against Pgm3,0.538

row,Sequence,z-score
1,GGAUAAUGAAGAAUGCCAATT against Abca4,-0.533
2,GCCUCUGGCAGAGAAAAGATT against 4930579K19Rik,-1.78
3,AGUCUUCACGUUUCAUUUATT against Olfr1195,0.32
4,GCCAUGUAGCACGUAACAGTT against Haus6,-0.368
5,GGCAGUAAGGCUCCAAUCUTT against Tcp10a,-2.1 (active)
6,GCUUAUCGAAUUCUUCUCCTT against Cnpy2,0.417
7,GGUAACUUCCCAGGAGGGATT against Bcl9,0.549
8,GCCGAUUCAAUACUGUGACTT against Rnf149,-0.649
9,GCAAGAAGUAAUCAACUUUTT against Cnot9,-0.997
10,GGGAUUCACUCUUCUUUAGTT against Sebox,1.97
11,GCUGCAUUCGGUUACCACUTT against Olfml2b,0.677
12,GGAUUUCGAGAUAACUAUGTT against Tbr1,-0.0186
13,GGCUCAGAUACUCUUAUAATT against Aknad1,-3.24 (active)
14,GGGUGCUGAACAGUCACAATT against Rab12,0.717
15,GCCUGUUAUAUGUGGCCUUTT against Olfr1352,0.673
16,GGAGGUAUUUACCAAAGAUTT against Acer2,0.453
17,GCUAGGUGGGCAACUGUAUTT against Lpar3,2.12 (active)
18,GCAAGAACAUUAUGAAAGUTT against Epb41,0.905
19,GGAAAUCAGAAUUCCAAAATT against Cntn6,1.56
